# Tests used:
# [1] = target: T1, GST-Nv-NF-kB (Ser allele) (Nematostella vectensis, UniProt A7UNT2 2-411); assay: protein-binding microarray (PBM); PBM: ~300 nM protein, 6 mM HEPES pH 7.8, 80 mM KCl, 0.5 mM EDTA, 0.5 mM EGTA, 6% glycerol, 35 ng/ul poly-dIdC, 1% milk, 1 h, room temperature; Ap Aiptasia and Nv Nematostella (sea anemones) / Co Capsaspora / Aq Amphimedon (sponge) / Dm Drosophila / Hu human; RHD is the Rel homology domain; high values mean tight binding; conditions: dsDNA, one strand shown
# T1 sequence: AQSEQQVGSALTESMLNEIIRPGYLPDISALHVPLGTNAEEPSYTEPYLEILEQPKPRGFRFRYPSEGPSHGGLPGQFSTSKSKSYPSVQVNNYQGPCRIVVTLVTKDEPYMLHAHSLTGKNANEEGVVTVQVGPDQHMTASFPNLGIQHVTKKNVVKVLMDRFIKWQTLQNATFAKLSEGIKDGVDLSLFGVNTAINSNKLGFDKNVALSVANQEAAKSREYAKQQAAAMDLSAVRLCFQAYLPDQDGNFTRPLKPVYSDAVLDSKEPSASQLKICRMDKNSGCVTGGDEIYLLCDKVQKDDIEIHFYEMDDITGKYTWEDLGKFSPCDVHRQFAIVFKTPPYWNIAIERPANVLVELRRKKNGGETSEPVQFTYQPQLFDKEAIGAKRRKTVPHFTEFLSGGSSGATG
# GST-Hu-p50 = GST-Hu-p50 (Homo sapiens, UniProt P19838 7-356); assay: as above; conditions: dsDNA, one strand shown
# GST-Hu-p50, sequence (P19838 7-356): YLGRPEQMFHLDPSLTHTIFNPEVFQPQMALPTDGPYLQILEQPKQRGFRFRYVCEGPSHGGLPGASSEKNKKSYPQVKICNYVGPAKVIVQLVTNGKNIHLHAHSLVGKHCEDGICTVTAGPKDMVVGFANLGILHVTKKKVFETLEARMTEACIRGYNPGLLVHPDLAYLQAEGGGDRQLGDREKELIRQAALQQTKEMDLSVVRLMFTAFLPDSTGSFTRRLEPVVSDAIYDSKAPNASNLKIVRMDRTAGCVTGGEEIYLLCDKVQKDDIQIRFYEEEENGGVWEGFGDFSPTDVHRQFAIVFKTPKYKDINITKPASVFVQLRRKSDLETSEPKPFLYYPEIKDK
sequence,measurement,setting,value
CCGATTAACATCAAAAAAAATCCTGATGTTAATCGGGTCTTGATTCGCTTGACGCTGCTG,binding signal,[1],1.23 z-score
same,binding signal,GST-Hu-p50,1.51 z-score
CCGATTAACATCAATCGTCCCCCTGATGTTAATCGGGTCTTGATTCGCTTGACGCTGCTG,binding signal,[1],4.3 z-score
same,binding signal,GST-Hu-p50,3.44 z-score
CCGATTAACATCAGTAATTCCCATGATGTTAATCGGGTCTTGATTCGCTTGACGCTGCTG,binding signal,[1],3.61 z-score
same,binding signal,GST-Hu-p50,3 z-score
CCGATTAACATCAGGGGGTGAAATGATGTTAATCGGGTCTTGATTCGCTTGACGCTGCTG,binding signal,[1],4.3 z-score
same,binding signal,GST-Hu-p50,4.19 z-score
CCGATTAACATCAATTTCCCATATGATGTTAATCGGGTCTTGATTCGCTTGACGCTGCTG,binding signal,[1],3.63 z-score
same,binding signal,GST-Hu-p50,3.09 z-score
CCGATTAACATCAGGGGAGCCCCTGATGTTAATCGGGTCTTGATTCGCTTGACGCTGCTG,binding signal,[1],5.34 z-score
same,binding signal,GST-Hu-p50,5.03 z-score
CCGATTAACATCAATGGGTTTTCTGATGTTAATCGGGTCTTGATTCGCTTGACGCTGCTG,binding signal,[1],2.25 z-score
same,binding signal,GST-Hu-p50,1.9 z-score
CCGATTAACATCAGGGAATTAACTGATGTTAATCGGGTCTTGATTCGCTTGACGCTGCTG,binding signal,[1],3.91 z-score
same,binding signal,GST-Hu-p50,2.81 z-score
CCGATTAACATCAACCCCCGGCTTGATGTTAATCGGGTCTTGATTCGCTTGACGCTGCTG,binding signal,[1],2.23 z-score
same,binding signal,GST-Hu-p50,3.29 z-score
CCGATTAACATCAAAAAAAGTCCTGATGTTAATCGGGTCTTGATTCGCTTGACGCTGCTG,binding signal,[1],1.42 z-score
same,binding signal,GST-Hu-p50,2.19 z-score
CCGATTAACATCAAAGCATTCCCTGATGTTAATCGGGTCTTGATTCGCTTGACGCTGCTG,binding signal,[1],2.52 z-score
same,binding signal,GST-Hu-p50,2.12 z-score
CCGATTAACATCAAATTCCCGTATGATGTTAATCGGGTCTTGATTCGCTTGACGCTGCTG,binding signal,[1],4.51 z-score
same,binding signal,GST-Hu-p50,3.02 z-score
CCGATTAACATCACCGAATTTGGTGATGTTAATCGGGTCTTGATTCGCTTGACGCTGCTG,binding signal,[1],1.14 z-score
same,binding signal,GST-Hu-p50,2.09 z-score
CCGATTAACATCAAGTACTTCCCTGATGTTAATCGGGTCTTGATTCGCTTGACGCTGCTG,binding signal,[1],1.34 z-score
same,binding signal,GST-Hu-p50,1.17 z-score
CCGATTAACATCAAGAATTCCCATGATGTTAATCGGGTCTTGATTCGCTTGACGCTGCTG,binding signal,[1],5.01 z-score
same,binding signal,GST-Hu-p50,4.34 z-score
CCGATTAACATCAGGGAATTAGATGATGTTAATCGGGTCTTGATTCGCTTGACGCTGCTG,binding signal,[1],3.54 z-score
same,binding signal,GST-Hu-p50,2 z-score
CCGATTAACATCAGGACTTCCCATGATGTTAATCGGGTCTTGATTCGCTTGACGCTGCTG,binding signal,[1],1.03 z-score
same,binding signal,GST-Hu-p50,1.76 z-score
CCGATTAACATCAGGCTATCCCCTGATGTTAATCGGGTCTTGATTCGCTTGACGCTGCTG,binding signal,[1],3.73 z-score
same,binding signal,GST-Hu-p50,3.43 z-score
CCGATTAACATCAGGGAAAACACTGATGTTAATCGGGTCTTGATTCGCTTGACGCTGCTG,binding signal,[1],5.79 z-score
same,binding signal,GST-Hu-p50,4.24 z-score
CCGATTAACATCAGGGAGTCCCATGATGTTAATCGGGTCTTGATTCGCTTGACGCTGCTG,binding signal,[1],2.92 z-score
same,binding signal,GST-Hu-p50,3.1 z-score
CCGATTAACATCACCAATTTCCCTGATGTTAATCGGGTCTTGATTCGCTTGACGCTGCTG,binding signal,[1],6.05 z-score
same,binding signal,GST-Hu-p50,3.76 z-score
CCGATTAACATCAGGCCGTCCCCTGATGTTAATCGGGTCTTGATTCGCTTGACGCTGCTG,binding signal,[1],3.43 z-score
same,binding signal,GST-Hu-p50,3.86 z-score
CCGATTAACATCACGGGAGTTCCTGATGTTAATCGGGTCTTGATTCGCTTGACGCTGCTG,binding signal,[1],1.6 z-score
same,binding signal,GST-Hu-p50,2.24 z-score
CCGATTAACATCAGGGAATGCCATGATGTTAATCGGGTCTTGATTCGCTTGACGCTGCTG,binding signal,[1],2.41 z-score
same,binding signal,GST-Hu-p50,1.54 z-score
CCGATTAACATCAGGGGGACAAATGATGTTAATCGGGTCTTGATTCGCTTGACGCTGCTG,binding signal,[1],5.1 z-score
same,binding signal,GST-Hu-p50,3.81 z-score
CCGATTAACATCAGGGAAGTCCATGATGTTAATCGGGTCTTGATTCGCTTGACGCTGCTG,binding signal,[1],1.93 z-score
same,binding signal,GST-Hu-p50,1.11 z-score
CCGATTAACATCAGGGGGCGCACTGATGTTAATCGGGTCTTGATTCGCTTGACGCTGCTG,binding signal,[1],2.76 z-score
same,binding signal,GST-Hu-p50,4.11 z-score
CCGATTAACATCAAACAACCCCCTGATGTTAATCGGGTCTTGATTCGCTTGACGCTGCTG,binding signal,[1],4.83 z-score
same,binding signal,GST-Hu-p50,5.05 z-score
CCGATTAACATCACGGGAAACTCTGATGTTAATCGGGTCTTGATTCGCTTGACGCTGCTG,binding signal,[1],3.54 z-score
same,binding signal,GST-Hu-p50,2.31 z-score
CCGATTAACATCAGGGGAGTACATGATGTTAATCGGGTCTTGATTCGCTTGACGCTGCTG,binding signal,[1],3.51 z-score
same,binding signal,GST-Hu-p50,2.47 z-score
CCGATTAACATCAAGGGAATACCTGATGTTAATCGGGTCTTGATTCGCTTGACGCTGCTG,binding signal,[1],4.14 z-score
same,binding signal,GST-Hu-p50,2.34 z-score
CCGATTAACATCAGAAGTTCCCATGATGTTAATCGGGTCTTGATTCGCTTGACGCTGCTG,binding signal,[1],1.1 z-score
same,binding signal,GST-Hu-p50,1.09 z-score
CCGATTAACATCAGGGAGTTCCATGATGTTAATCGGGTCTTGATTCGCTTGACGCTGCTG,binding signal,[1],2.53 z-score
same,binding signal,GST-Hu-p50,2.54 z-score
CCGATTAACATCAGGGGTATAACTGATGTTAATCGGGTCTTGATTCGCTTGACGCTGCTG,binding signal,[1],1.03 z-score
same,binding signal,GST-Hu-p50,1.68 z-score
CCGATTAACATCAGGGAACAACCTGATGTTAATCGGGTCTTGATTCGCTTGACGCTGCTG,binding signal,[1],1.65 z-score
same,binding signal,GST-Hu-p50,2.25 z-score
CCGATTAACATCAAAGTGTCCCCTGATGTTAATCGGGTCTTGATTCGCTTGACGCTGCTG,binding signal,[1],4.51 z-score
same,binding signal,GST-Hu-p50,3.85 z-score
CCGATTAACATCAATTCCCAAGGTGATGTTAATCGGGTCTTGATTCGCTTGACGCTGCTG,binding signal,[1],2.02 z-score
same,binding signal,GST-Hu-p50,2.13 z-score
CCGATTAACATCAAGCAATTCCCTGATGTTAATCGGGTCTTGATTCGCTTGACGCTGCTG,binding signal,[1],3.87 z-score
same,binding signal,GST-Hu-p50,2.99 z-score
CCGATTAACATCACCCAACCCCCTGATGTTAATCGGGTCTTGATTCGCTTGACGCTGCTG,binding signal,[1],3.73 z-score
same,binding signal,GST-Hu-p50,4.28 z-score
CCGATTAACATCACCCCTCCCCCTGATGTTAATCGGGTCTTGATTCGCTTGACGCTGCTG,binding signal,[1],4.65 z-score
same,binding signal,GST-Hu-p50,4.06 z-score
CCGATTAACATCAAACAATTCCCTGATGTTAATCGGGTCTTGATTCGCTTGACGCTGCTG,binding signal,[1],5.01 z-score
same,binding signal,GST-Hu-p50,3.72 z-score

# — paper PMC5700166
